# B1: unnamed (peptide)
# chain: ISRRRLPVIMHRLKM
# How the values were obtained:
# Assay in all cases: SPOT peptide array binding signal intensity (averaged, normalized) (arbitrary units (background-subtracted, floor 0; scale differs between SH3 domains)); higher = stronger binding of the SH3 domain to the peptide
# AgAbp1 = molecular target: AgAbp1
# Summary of the method: (§1)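 To measure binding, SH3 domains from four yeast species were fused to GST, expressed in E. coli BL21(DE3) and purified on glutathione Sepharose. Each domain was incubated at 10 μg/ml overnight at 4°C on cellulose membranes with synthetic 15-mer peptides whose cysteines were replaced by serines. Anti-GST antibody, an HRP anti-mouse secondary and luminol were used for detection, and images were quantified with Genespotter. Reported binding signal is normalized, background-subtracted spot intensity averaged over replicates, in arbitrary units that differ between domains.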
# AgBbc1 = molecular target: AgBbc1
# Summary of the method: as §1
# AgBem1-D1 = molecular target: AgBem1-D1
# Summary of the method: as §1
# AgBzz1-D1 = molecular target: AgBzz1-D1
# Summary of the method: as §1
# AgBzz1-D2 = molecular target: AgBzz1-D2
# Summary of the method: as §1
# AgCyk3 = molecular target: AgCyk3
# Summary of the method: as §1
# AgFus1 = molecular target: AgFus1
# Summary of the method: as §1
# AgHof1 = molecular target: AgHof1
# Summary of the method: as §1
# AgHse1 = molecular target: AgHse1
# Summary of the method: as §1
# AgLsb1 = molecular target: AgLsb1
# Summary of the method: as §1
# AgLsb4 = molecular target: AgLsb4
# Summary of the method: as §1
# AgMyo5 = molecular target: AgMyo5
# Summary of the method: as §1
# AgNbp2 = molecular target: AgNbp2
# Summary of the method: as §1
# AgRvs167 = molecular target: AgRvs167
# Summary of the method: as §1
# AgSho1 = molecular target: AgSho1
# Summary of the method: as §1
# AgSla1-D1-D2 = molecular target: AgSla1-D1-D2
# Summary of the method: as §1
# AgSla1-D3 = molecular target: AgSla1-D3
# Summary of the method: as §1
# CaAbp1-D1 = molecular target: CaAbp1-D1
# Summary of the method: as §1
# CaAbp1-D2 = molecular target: CaAbp1-D2
# Summary of the method: as §1
# CaBbc1 = molecular target: CaBbc1
# Summary of the method: as §1
# CaBem1-D1 = molecular target: CaBem1-D1
# Summary of the method: as §1
# CaBzz1-D1 = molecular target: CaBzz1-D1
# Summary of the method: as §1
# CaBzz1-D2 = molecular target: CaBzz1-D2
# Summary of the method: as §1
# CaCyk3 = molecular target: CaCyk3
# Summary of the method: as §1
# CaFus1 = molecular target: CaFus1
# Summary of the method: as §1
# CaHof1 = molecular target: CaHof1
# Summary of the method: as §1
# CaHse1 = molecular target: CaHse1
# Summary of the method: as §1
# CaLsb1 = molecular target: CaLsb1
# Summary of the method: as §1
# CaLsb4 = molecular target: CaLsb4
# Summary of the method: as §1
# CaMyo5 = molecular target: CaMyo5
# Summary of the method: as §1
# CaNbp2 = molecular target: CaNbp2
# Summary of the method: as §1
# CaRvs167 = molecular target: CaRvs167
# Summary of the method: as §1
# CaRvs167-3 = molecular target: CaRvs167-3
# Summary of the method: as §1
# CaSho1 = molecular target: CaSho1
# Summary of the method: as §1
# CaSla1-D1-D2 = molecular target: CaSla1-D1-D2
# Summary of the method: as §1
# CaSla1-D3 = molecular target: CaSla1-D3
# Summary of the method: as §1
# ScAbp1 = molecular target: ScAbp1
# Summary of the method: as §1
# ScBbc1 = molecular target: ScBbc1
# Summary of the method: as §1
# ScBem1-D1 = molecular target: ScBem1-D1
# Summary of the method: as §1
# ScBzz1-D1 = molecular target: ScBzz1-D1
# Summary of the method: as §1
# ScBzz1-D2 = molecular target: ScBzz1-D2
# Summary of the method: as §1
# ScCyk3 = molecular target: ScCyk3
# Summary of the method: as §1
# ScFus1 = molecular target: ScFus1
# Summary of the method: as §1
# ScHof1 = molecular target: ScHof1
# Summary of the method: as §1
# ScHse1 = molecular target: ScHse1
# Summary of the method: as §1
# ScLsb1 = molecular target: ScLsb1
# Summary of the method: as §1
# ScLsb2 = molecular target: ScLsb2
# Summary of the method: as §1
# ScLsb3 = molecular target: ScLsb3
# Summary of the method: as §1
# ScLsb4 = molecular target: ScLsb4
# Summary of the method: as §1
# ScMyo3 = molecular target: ScMyo3
# Summary of the method: as §1
# ScMyo5 = molecular target: ScMyo5
# Summary of the method: as §1
# ScNbp2 = molecular target: ScNbp2
# Summary of the method: as §1
# ScPex13 = molecular target: ScPex13
# Summary of the method: as §1
# ScRvs167 = molecular target: ScRvs167
# Summary of the method: as §1
# ScSho1 = molecular target: ScSho1
# Summary of the method: as §1
# ScSla1-D1-D2 = molecular target: ScSla1-D1-D2
# Summary of the method: as §1
# ScSla1-D3 = molecular target: ScSla1-D3
# Summary of the method: as §1
# SpAbp1-D1 = molecular target: SpAbp1-D1
# Summary of the method: as §1
# SpBbc1 = molecular target: SpBbc1
# Summary of the method: as §1
# SpBzz1-D1 = molecular target: SpBzz1-D1
# Summary of the method: as §1
# SpBzz1-D2 = molecular target: SpBzz1-D2
# Summary of the method: as §1
# SpCyk3 = molecular target: SpCyk3
# Summary of the method: as §1
# SpHof1 = molecular target: SpHof1
# Summary of the method: as §1
# SpHof1-2 = molecular target: SpHof1-2
# Summary of the method: as §1
# SpHof1-3 = molecular target: SpHof1-3
# Summary of the method: as §1
# SpHse1 = molecular target: SpHse1
# Summary of the method: as §1
# SpLsb1 = molecular target: SpLsb1
# Summary of the method: as §1
# SpLsb4 = molecular target: SpLsb4
# Summary of the method: as §1
# SpMyo1 = molecular target: SpMyo1
# Summary of the method: as §1
# SpNbp2 = molecular target: SpNbp2
# Summary of the method: as §1
# SpPex13 = molecular target: SpPex13
# Summary of the method: as §1
# SpRvs167 = molecular target: SpRvs167
# Summary of the method: as §1
# SpSla1-D1-D2 = molecular target: SpSla1-D1-D2
# Summary of the method: as §1
# SpSla1-D3 = molecular target: SpSla1-D3
# Summary of the method: as §1
binder,measurement,setting,value
B1,SPOT peptide array binding signal intensity,AgAbp1,138
same,SPOT peptide array binding signal intensity,AgBbc1,16.2
same,SPOT peptide array binding signal intensity,AgBem1-D1,66
same,SPOT peptide array binding signal intensity,AgBzz1-D1,49.5
same,SPOT peptide array binding signal intensity,AgBzz1-D2,14
same,SPOT peptide array binding signal intensity,AgCyk3,1
same,SPOT peptide array binding signal intensity,AgFus1,423
same,SPOT peptide array binding signal intensity,AgHof1,6.5
same,SPOT peptide array binding signal intensity,AgHse1,1310
same,SPOT peptide array binding signal intensity,AgLsb1,2.75
same,SPOT peptide array binding signal intensity,AgLsb4,40
same,SPOT peptide array binding signal intensity,AgMyo5,0.25
same,SPOT peptide array binding signal intensity,AgNbp2,303
same,SPOT peptide array binding signal intensity,AgRvs167,16.5
same,SPOT peptide array binding signal intensity,AgSho1,240
same,SPOT peptide array binding signal intensity,AgSla1-D1-D2,158
same,SPOT peptide array binding signal intensity,AgSla1-D3,9.5
same,SPOT peptide array binding signal intensity,CaAbp1-D1,617
same,SPOT peptide array binding signal intensity,CaAbp1-D2,645
same,SPOT peptide array binding signal intensity,CaBbc1,142
same,SPOT peptide array binding signal intensity,CaBem1-D1,102
same,SPOT peptide array binding signal intensity,CaBzz1-D1,49
same,SPOT peptide array binding signal intensity,CaBzz1-D2,42.5
same,SPOT peptide array binding signal intensity,CaCyk3,36
same,SPOT peptide array binding signal intensity,CaFus1,542
same,SPOT peptide array binding signal intensity,CaHof1,1
same,SPOT peptide array binding signal intensity,CaHse1,61
same,SPOT peptide array binding signal intensity,CaLsb1,≤ 0
same,SPOT peptide array binding signal intensity,CaLsb4,177
same,SPOT peptide array binding signal intensity,CaMyo5,0.5
same,SPOT peptide array binding signal intensity,CaNbp2,812
same,SPOT peptide array binding signal intensity,CaRvs167,42.3
same,SPOT peptide array binding signal intensity,CaRvs167-3,153
same,SPOT peptide array binding signal intensity,CaSho1,738
same,SPOT peptide array binding signal intensity,CaSla1-D1-D2,386
same,SPOT peptide array binding signal intensity,CaSla1-D3,99.8
same,SPOT peptide array binding signal intensity,ScAbp1,150
same,SPOT peptide array binding signal intensity,ScBbc1,10.5
same,SPOT peptide array binding signal intensity,ScBem1-D1,23
same,SPOT peptide array binding signal intensity,ScBzz1-D1,8.5
same,SPOT peptide array binding signal intensity,ScBzz1-D2,9
same,SPOT peptide array binding signal intensity,ScCyk3,49
same,SPOT peptide array binding signal intensity,ScFus1,516
same,SPOT peptide array binding signal intensity,ScHof1,1
same,SPOT peptide array binding signal intensity,ScHse1,1390
same,SPOT peptide array binding signal intensity,ScLsb1,32.5
same,SPOT peptide array binding signal intensity,ScLsb2,2
same,SPOT peptide array binding signal intensity,ScLsb3,1300
same,SPOT peptide array binding signal intensity,ScLsb4,42
same,SPOT peptide array binding signal intensity,ScMyo3,≤ 0
same,SPOT peptide array binding signal intensity,ScMyo5,≤ 0
same,SPOT peptide array binding signal intensity,ScNbp2,485
same,SPOT peptide array binding signal intensity,ScPex13,18
same,SPOT peptide array binding signal intensity,ScRvs167,216
same,SPOT peptide array binding signal intensity,ScSho1,1520
same,SPOT peptide array binding signal intensity,ScSla1-D1-D2,222
same,SPOT peptide array binding signal intensity,ScSla1-D3,70.5
same,SPOT peptide array binding signal intensity,SpAbp1-D1,714
same,SPOT peptide array binding signal intensity,SpBbc1,0.5
same,SPOT peptide array binding signal intensity,SpBzz1-D1,124
same,SPOT peptide array binding signal intensity,SpBzz1-D2,0.5
same,SPOT peptide array binding signal intensity,SpCyk3,16
same,SPOT peptide array binding signal intensity,SpHof1,285
same,SPOT peptide array binding signal intensity,SpHof1-2,101
same,SPOT peptide array binding signal intensity,SpHof1-3,618
same,SPOT peptide array binding signal intensity,SpHse1,690
same,SPOT peptide array binding signal intensity,SpLsb1,1.5
same,SPOT peptide array binding signal intensity,SpLsb4,484
same,SPOT peptide array binding signal intensity,SpMyo1,2.5
same,SPOT peptide array binding signal intensity,SpNbp2,437
same,SPOT peptide array binding signal intensity,SpPex13,22
same,SPOT peptide array binding signal intensity,SpRvs167,159
same,SPOT peptide array binding signal intensity,SpSla1-D1-D2,14
same,SPOT peptide array binding signal intensity,SpSla1-D3,18.5

# Source: the supplement of paper PMC4466140
